Results filed as inconclusive are left out. Active and inactive are the calls of the source.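 Rule for the calls, unless noted: active = percent response above a set limit, the screen-wide mean plus 3 SD (cut at about 130% in these data); inactive = the rest.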
Key:
[1] = rapamycin-like changes in RPL19A-GFP expression – cell-based, S. cerevisiae, multiplex flow cytometry, primary screen (AID 1862; in the data active = percent of DMSO control GFP below about 86%;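 note: lower values mimic rapamycin by blocking the RPL19A rise seen in DMSO cells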); conditions: S. cerevisiae RPL19A-GFP strain, flow cytometry fluorescence, 3 h; at 10 µM; stronger effect = lower value
[2] = TOR pathway GLN3 branch reporter MEP2-GFP changes – S. cerevisiae, multiplex flow cytometry, primary screen (AID 1867;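 active = GFP response, as percent of the DMSO control, above the screen-wide mean plus 3 SD, about 139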;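 note: median GFP channel fluorescence of barcode-gated MEP2-GFP cells measured by flow cytometry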); conditions: S. cerevisiae MEP2-GFP strain, 3 h, at 10 µM, stronger effect = higher value, 100% means same as DMSO wells
[3] = TOR pathway RTG branch CIT2 reporter changes – S. cerevisiae, GFP fusion, multiplex flow cytometry, primary screen (AID 1870);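 note: barcoded CIT2-GFP strain pooled with four other GFP strains with rapamycin as positive control; median GFP fluorescence per well over plate mean of DMSO wells so 100% = DMSO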; conditions: S. cerevisiae CIT2-GFP expression, 3 h, at 10 µM, stronger effect = higher value
[4] = TOR pathway LAP4-GFP level changes – S. cerevisiae, multiplex flow cytometry, primary screen (AID 1873;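 active = GFP signal, as percent of the solvent control, above the screen mean plus 3 SD, about 149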); conditions: S. cerevisiae LAP4-GFP expression, 3 h, at 10 µM, stronger effect = higher value
[5] = yeast AGP1-GFP level changes, GLN3 branch – cell-based, multiplex flow cytometry, S. cerevisiae, primary screen (AID 1887;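 active = GFP signal above the screen-wide mean plus 3 SD, that is over about 124.5% of the solvent control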;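 note: AGP1-GFP fusion strain of S. cerevisiae within a five-strain barcoded multiplex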); conditions: 3 h, at 10 µM, stronger effect = higher value
[6] = reduced mouse 2C T cell binding to pMHC/ICAM-1 vesicles – MLPCN validation set, flow cytometry, LFA-1/ICAM-1 modulator project, pilot screen (AID 2523;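 active = response below a set limit, under 55% cells CD8-positive and vesicle-bound, and CD8 cells' 90th-percentile brightness under 279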;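 for vesicle binding response: mean PE anti-B7-1 fluorescence of CD8+ cells relative to row control; 100% = QL9-loaded vesicles with DMSO vehicle in the same plate row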); conditions: 2C mouse CD8+ T cells, at 7 µM, stronger effect = lower value; double positive events: measured here: CD8+/vesicle+ event percentage
[7] = biological target: Integrin beta-1 (Homo sapiens) + Integrin alpha-4 (Homo sapiens) (UniProt P13612+P05556); experiment: alpha4beta1 integrin LIBS antibody binding reduction – U937 cells, HUTS-21 mAb, flow cytometry, validation set, VLA-4 allosteric modulator project, pilot screen (AID 2674;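 active = inhibition above 50%, about 3 SD of the validation set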;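 note: antibody binding induced by the VLA-4 ligand LDV present at three times its Kd; 0% = LDV ligand with antibody and no compound and 100% = antibody without LDV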); conditions: HUTS-21 LIBS mAb binding, at 6.7 µM, stronger effect = higher value, binding induced by LDV ligand
Sequence of Integrin beta-1 (Homo sapiens) + Integrin alpha-4 (Homo sapiens) (P05556 whole entry, looked up): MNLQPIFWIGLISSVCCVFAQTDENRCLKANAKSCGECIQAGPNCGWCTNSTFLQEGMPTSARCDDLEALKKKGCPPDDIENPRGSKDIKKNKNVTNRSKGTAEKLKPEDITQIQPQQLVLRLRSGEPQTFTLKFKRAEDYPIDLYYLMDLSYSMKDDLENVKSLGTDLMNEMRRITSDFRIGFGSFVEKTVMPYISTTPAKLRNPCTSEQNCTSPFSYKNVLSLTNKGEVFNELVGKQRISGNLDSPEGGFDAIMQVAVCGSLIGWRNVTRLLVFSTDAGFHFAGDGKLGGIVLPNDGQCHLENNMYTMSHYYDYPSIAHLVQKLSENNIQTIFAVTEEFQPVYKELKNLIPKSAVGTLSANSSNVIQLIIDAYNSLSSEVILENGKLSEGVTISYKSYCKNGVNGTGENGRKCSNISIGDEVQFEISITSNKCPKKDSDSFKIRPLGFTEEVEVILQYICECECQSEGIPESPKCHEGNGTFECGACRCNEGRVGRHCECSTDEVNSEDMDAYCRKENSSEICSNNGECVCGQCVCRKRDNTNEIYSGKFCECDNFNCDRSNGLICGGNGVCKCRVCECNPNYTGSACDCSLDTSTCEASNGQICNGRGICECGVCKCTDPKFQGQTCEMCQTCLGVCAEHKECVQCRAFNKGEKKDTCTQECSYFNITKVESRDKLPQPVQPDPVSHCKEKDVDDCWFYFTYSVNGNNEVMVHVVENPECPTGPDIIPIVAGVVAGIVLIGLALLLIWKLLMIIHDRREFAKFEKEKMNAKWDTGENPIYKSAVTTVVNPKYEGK
Sequence of Integrin beta-1 (Homo sapiens) + Integrin alpha-4 (Homo sapiens) (P13612 whole entry, looked up): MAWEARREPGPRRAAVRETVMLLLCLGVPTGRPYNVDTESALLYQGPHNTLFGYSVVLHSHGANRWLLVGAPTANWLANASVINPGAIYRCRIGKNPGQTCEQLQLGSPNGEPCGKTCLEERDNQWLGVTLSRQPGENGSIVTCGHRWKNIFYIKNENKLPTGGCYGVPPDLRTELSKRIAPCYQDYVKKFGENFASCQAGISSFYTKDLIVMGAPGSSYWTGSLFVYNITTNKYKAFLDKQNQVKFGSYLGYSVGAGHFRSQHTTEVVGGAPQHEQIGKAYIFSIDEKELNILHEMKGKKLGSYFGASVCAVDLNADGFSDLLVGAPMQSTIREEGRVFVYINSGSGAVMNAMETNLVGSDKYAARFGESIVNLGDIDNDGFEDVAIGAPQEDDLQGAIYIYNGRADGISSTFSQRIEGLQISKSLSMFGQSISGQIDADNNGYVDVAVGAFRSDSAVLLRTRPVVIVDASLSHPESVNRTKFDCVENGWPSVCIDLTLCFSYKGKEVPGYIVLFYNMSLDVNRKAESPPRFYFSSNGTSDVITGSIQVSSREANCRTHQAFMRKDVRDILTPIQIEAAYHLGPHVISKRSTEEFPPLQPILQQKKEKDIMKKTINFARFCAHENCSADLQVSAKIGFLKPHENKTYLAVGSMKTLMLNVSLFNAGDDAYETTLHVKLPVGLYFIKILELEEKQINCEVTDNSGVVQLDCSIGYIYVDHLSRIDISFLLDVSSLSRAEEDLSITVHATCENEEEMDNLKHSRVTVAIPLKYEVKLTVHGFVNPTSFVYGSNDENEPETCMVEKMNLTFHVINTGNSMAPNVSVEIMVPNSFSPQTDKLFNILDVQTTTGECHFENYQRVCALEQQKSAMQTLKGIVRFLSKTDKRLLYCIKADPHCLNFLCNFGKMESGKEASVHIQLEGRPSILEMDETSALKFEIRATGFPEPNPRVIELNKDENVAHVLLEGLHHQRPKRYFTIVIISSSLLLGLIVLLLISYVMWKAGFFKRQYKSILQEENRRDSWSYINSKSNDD

[8] = calorie-restriction mimetic ROS inhibitors, yeast – validation compound set, pilot screen (AID 2706;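 active = superoxide response below 65% of plate, a cut near 3 SD across the whole screen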;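 note: yeast exposed to compound for one week at 30 degrees C before staining; 100% = mean of all compound wells on the same plate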); conditions: S. cerevisiae aging, superoxide DHE fluorescence; at 10 µM; stronger effect = lower value
[9] = biological target: Beta-adrenergic receptor kinase 1 (Homo sapiens) (UniProt P25098); experiment: GRK2 binders displacing RNA aptamer, biochemical, validation, human GRK2, bead flow cytometry (AID 488806;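 active = aptamer binding inhibition above 30%, about 3 SD of noise from non-fluorescent compounds; inactive = inhibition at or below 30%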); conditions: bead-bound GRK2, FAM-aptamer displacement, at 10 µM, stronger effect = higher value
Sequence of Beta-adrenergic receptor kinase 1 (Homo sapiens) (P25098 whole entry, looked up): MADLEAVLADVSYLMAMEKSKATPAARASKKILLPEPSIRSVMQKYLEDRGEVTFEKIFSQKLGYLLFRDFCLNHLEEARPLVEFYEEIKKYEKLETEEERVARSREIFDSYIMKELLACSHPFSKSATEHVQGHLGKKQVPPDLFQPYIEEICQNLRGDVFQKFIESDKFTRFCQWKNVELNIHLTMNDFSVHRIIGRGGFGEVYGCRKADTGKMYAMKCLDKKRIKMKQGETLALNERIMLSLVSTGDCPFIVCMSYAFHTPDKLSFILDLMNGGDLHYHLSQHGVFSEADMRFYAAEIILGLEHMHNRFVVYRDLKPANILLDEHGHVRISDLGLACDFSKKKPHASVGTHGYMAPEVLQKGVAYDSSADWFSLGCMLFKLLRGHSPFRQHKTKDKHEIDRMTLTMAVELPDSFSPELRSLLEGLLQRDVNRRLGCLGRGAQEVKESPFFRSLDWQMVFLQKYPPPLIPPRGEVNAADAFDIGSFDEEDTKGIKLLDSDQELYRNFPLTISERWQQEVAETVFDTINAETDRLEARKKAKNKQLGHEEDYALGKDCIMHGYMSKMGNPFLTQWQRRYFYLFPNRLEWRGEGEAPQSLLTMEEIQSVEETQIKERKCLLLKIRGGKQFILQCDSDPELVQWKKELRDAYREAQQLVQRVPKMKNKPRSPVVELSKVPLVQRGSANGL

[10] = biological target: Beta-2 adrenergic receptor (Homo sapiens) (UniProt P07550); experiment: agonist-induced loss of surface beta2AR – cell-based, FAP fluorogen, flow cytometry, validation set, pilot screen (AID 504459;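 active = percent response above 42, roughly 3 SD of non-fluorescent test compounds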;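 note: agonist-driven loss of surface beta2AR via internalization measured by FAP dye flow cytometry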); conditions: Am2.2-beta2AR cells, at 10 µM, stronger effect = higher value
Sequence of Beta-2 adrenergic receptor (Homo sapiens) (P07550 whole entry, looked up): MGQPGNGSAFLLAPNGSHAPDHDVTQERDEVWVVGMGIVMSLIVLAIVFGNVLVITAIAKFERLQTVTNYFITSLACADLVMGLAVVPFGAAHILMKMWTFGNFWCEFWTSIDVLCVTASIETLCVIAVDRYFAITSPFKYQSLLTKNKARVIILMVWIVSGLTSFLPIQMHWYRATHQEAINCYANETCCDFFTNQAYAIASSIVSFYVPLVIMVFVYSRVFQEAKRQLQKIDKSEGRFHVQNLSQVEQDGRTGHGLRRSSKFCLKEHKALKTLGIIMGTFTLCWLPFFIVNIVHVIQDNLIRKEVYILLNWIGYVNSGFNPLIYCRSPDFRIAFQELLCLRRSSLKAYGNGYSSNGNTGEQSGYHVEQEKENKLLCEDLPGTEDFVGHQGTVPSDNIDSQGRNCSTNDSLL

[11] = biological target: AP-2 complex subunit beta (Homo sapiens) (UniProt P63010); experiment: beta-arrestin/AP2 interaction blockers – biochemical, validation set, GST-AP2 beads, flow cytometry, pilot screen (AID 504541;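 active = inhibition above 54%, about 3 SD of non-fluorescent compounds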;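 note: AP2 carries R879A mutation and is captured from E. coli lysate; bead-bound FITC arrestin peptide fluorescence measuring arrestin peptide binding to AP2; 0% = DMSO wells and 100% = excess unlabeled arrestin peptide control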); conditions: FITC arrestin peptide, at 10 µM, stronger effect = higher value, AP2 beta2 appendage fragment, R879A mutant
Sequence of AP-2 complex subunit beta (Homo sapiens) (P63010 whole entry, looked up, the tested form may be a part, one chain of several): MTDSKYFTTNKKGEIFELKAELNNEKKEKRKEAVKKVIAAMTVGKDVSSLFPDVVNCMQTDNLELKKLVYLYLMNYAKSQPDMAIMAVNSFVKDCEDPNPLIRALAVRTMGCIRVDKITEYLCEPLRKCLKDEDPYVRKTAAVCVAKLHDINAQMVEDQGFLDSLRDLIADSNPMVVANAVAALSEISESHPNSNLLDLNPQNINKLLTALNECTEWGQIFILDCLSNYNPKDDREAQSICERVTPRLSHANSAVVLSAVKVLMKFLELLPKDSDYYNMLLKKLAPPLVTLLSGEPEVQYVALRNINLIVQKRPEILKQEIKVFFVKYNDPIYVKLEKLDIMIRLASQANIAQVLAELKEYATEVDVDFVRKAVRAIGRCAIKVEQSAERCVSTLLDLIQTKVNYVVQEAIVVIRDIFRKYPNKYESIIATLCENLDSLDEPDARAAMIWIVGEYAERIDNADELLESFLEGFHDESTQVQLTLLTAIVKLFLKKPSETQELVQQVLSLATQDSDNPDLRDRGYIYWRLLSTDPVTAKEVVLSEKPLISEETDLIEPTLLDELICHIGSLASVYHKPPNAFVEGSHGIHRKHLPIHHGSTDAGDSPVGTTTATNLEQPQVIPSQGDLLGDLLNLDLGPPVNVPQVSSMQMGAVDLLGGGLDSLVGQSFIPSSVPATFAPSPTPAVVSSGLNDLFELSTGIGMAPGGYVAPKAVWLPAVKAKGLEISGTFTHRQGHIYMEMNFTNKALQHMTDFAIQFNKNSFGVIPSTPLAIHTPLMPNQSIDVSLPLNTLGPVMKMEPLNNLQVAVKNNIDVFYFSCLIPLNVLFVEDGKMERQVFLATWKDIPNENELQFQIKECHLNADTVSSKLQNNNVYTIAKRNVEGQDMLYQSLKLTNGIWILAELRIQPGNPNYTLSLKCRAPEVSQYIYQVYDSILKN

[12] = cytosolic pH regulators acting via V-ATPase – S. cerevisiae, pHLuorin, HTS validation (AID 504600; in the data active = response above about 15%;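 note: plate controls were DMSO for no effect and reference compound for full effect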); conditions: V-ATPase proton transport, at 10 µM, stronger effect = higher value
[13] = system: anti-desmoglein-3 scFv antibody binding to human DSG3; experiment: blockers of pathogenic pemphigus antibody–desmoglein-3 binding – biochemical, validation compound set, bead-based, flow cytometry, pilot screen (AID 588368;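 active = binding below the plate cutoff, the plate median minus 3 SD, with a reading above zero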;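 note: signal is the median channel fluorescence of bead-bound GFP antibody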); conditions: Protein G beads, DSG3-Fc, scFv-GFP binding, at 10 µM, stronger effect = lower value
[14] = Nile Red efflux blockade in pump-expressing yeast – validation compound set, multiplex, phenotypic, pilot screen (AID 588506;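 active = efflux inhibition above 0.42, the validation set average plus 4 SD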;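 note: Nile Red retained in cells so higher fluorescence means more efflux inhibition; 0 = negative control wells and 1 = enniatin B 25 µM full block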); conditions: S. cerevisiae pump-expressing triplex, Nile Red efflux flow cytometry; at 10 µM; stronger effect = higher value; the pumps come from Candida albicans
[15] = biological target: ATP-binding cassette sub-family B member 6 (Homo sapiens) (UniProt Q9NP58); experiment: blockers of ABCB6-driven porphyrin uptake – K562-ABCB6 cells, flow cytometry, validation set, pilot screen (AID 588550;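 active = inhibition above the screen-wide mean plus 3 SD, about 51%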;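 note: 0% = DMSO wells and 100% = benzethonium chloride 70 µM positive control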); conditions: K562-ABCB6 porphyrin accumulation, 1 h, at 10 µM, stronger effect = higher value
Sequence of ATP-binding cassette sub-family B member 6 (Homo sapiens) (Q9NP58 whole entry, looked up): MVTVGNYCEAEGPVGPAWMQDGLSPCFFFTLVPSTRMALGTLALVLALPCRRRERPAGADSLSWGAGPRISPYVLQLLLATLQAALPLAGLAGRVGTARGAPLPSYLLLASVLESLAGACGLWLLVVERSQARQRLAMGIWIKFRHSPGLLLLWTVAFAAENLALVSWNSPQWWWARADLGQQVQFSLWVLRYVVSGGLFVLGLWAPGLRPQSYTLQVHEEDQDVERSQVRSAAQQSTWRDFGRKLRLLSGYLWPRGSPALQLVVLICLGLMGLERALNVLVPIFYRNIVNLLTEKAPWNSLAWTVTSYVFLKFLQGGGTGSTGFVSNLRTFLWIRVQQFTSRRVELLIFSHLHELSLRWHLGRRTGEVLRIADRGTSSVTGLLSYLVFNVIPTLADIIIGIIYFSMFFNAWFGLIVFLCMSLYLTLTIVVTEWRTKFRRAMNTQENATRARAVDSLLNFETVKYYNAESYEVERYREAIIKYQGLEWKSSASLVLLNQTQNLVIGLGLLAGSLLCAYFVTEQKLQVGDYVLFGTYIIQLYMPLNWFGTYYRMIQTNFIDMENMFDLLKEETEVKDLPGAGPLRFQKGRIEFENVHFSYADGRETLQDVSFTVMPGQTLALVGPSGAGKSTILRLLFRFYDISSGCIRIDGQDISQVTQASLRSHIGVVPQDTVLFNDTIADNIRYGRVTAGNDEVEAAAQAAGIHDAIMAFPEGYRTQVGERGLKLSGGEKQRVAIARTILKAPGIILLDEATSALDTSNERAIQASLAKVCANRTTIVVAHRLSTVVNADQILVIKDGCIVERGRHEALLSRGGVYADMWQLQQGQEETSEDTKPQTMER

[16] = AML differentiation inducers, ER-HoxA9 marrow cells – cell-based, GFP/MAC1 double positive, flow cytometry, validation set, primary screen (AID 588685;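 active = differentiation response of at least 50%, scaled between solvent and reference control, from cells with both markers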;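 note: compound exposure lasts four days before antibody staining and flow analysis; 0% = DMSO wells and 100% = 5 µM fulvestrant positive control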); conditions: stronger effect = higher value, normalized: vehicle 0, fulvestrant 100

| Structure (SMILES) | percent of DMSO control GFP [1] | GFP response vs DMSO [2] | percent response of DMSO control [3] | GFP response vs DMSO [4] | GFP response, % of DMSO [5] | double positive events [6] [%] | vesicle binding response [6] | inhibition [7] | superoxide response (% of plate) [8] | aptamer binding inhibition [9] | response [10] | inhibition [11] | response [12] | binding (% of control) [13] | efflux inhibition (fraction of control) [14] | inhibition [15] | differentiation response [16] |
| --- | --- | --- | --- | --- | --- | --- | --- | --- | --- | --- | --- | --- | --- | --- | --- | --- | --- |
| Cc1ccc2c(c1)C1CN(C)CCC1N2S(=O)(=O)c1ccc(Oc2ccc([N+](=O)[O-])cc2)cc1 (stereo not given) | 104% (inactive) | 103% (inactive) | 106% (inactive) | 91.5% (inactive) | 97% (inactive) | 56.7 | 153% (inactive) | 2.93% (inactive) | 97.8% (inactive) | -7% (inactive) | 25.2% (inactive) | -1.46% (inactive) | 10.4% (inactive) | 105% (inactive) | 0.085 (inactive) | -4% (inactive) | -14.8% (inactive) |
| C[N+](C)(C)CCCCCCCCCC[N+](C)(C)C | 94.4% (inactive) | 129% (inactive) | 103% (inactive) | 77% (inactive) | 87% (inactive) | 70 | 208% (inactive) | 3.55% (inactive) | 100% (inactive) | 5% (inactive) | -10.3% (inactive) | -6.99% (inactive) | 0.2% (inactive) | 101% (inactive) | -0.56 (inactive) | 12% (inactive) | 1.64% (inactive) |
| COc1ccc(N2C(=O)C3C(C2=O)C(C(=O)c2ccccc2)N2CCCC32)cc1 (stereo not given) | 98.6% (inactive) | 107% (inactive) | 84.4% (inactive) | 122% (inactive) | 95.7% (inactive) | 61.2 | 241% (inactive) | -20.9% (inactive) | 102% (inactive) | 5% (inactive) | 37.4% (inactive) | 4.51% (inactive) | -0.56% (inactive) | 100% (inactive) | -0.24 (inactive) | -7% (inactive) | 12% (inactive) |
| O=C(CS(=O)(=O)c1ccccc1)c1ccc2c(c1)OCCO2 | 99.7% (inactive) | 103% (inactive) | 100% (inactive) | 112% (inactive) | 113% (inactive) | 57.1 | 194% (inactive) | -9.63% (inactive) | 98.2% (inactive) | 4% (inactive) | -29.9% (inactive) | -15.5% (inactive) | -0.24% (inactive) | 103% (inactive) | 0.12 (inactive) | 5% (inactive) | -1.05% (inactive) |
| COc1cc(C(=O)OCCn2c(=O)c3c(ncn3CCN(C)C)n(C)c2=O)cc(OC)c1OC | 106% (inactive) | 103% (inactive) | 101% (inactive) | 112% (inactive) | 117% (inactive) | 62.6 | 156% (inactive) | 4.84% (inactive) | 115% (inactive) | 6% (inactive) | -24.2% (inactive) | -2.34% (inactive) | -26.2% (inactive) | 112% (inactive) | -0.13 (inactive) | 9% (inactive) | -6.96% (inactive) |
| COC(=O)CN1C(=S)N(c2ccc(F)cc2)C(=O)C1CC(=O)Nc1ccccc1 (stereo not given) | 99.7% (inactive) | 101% (inactive) | 102% (inactive) | 120% (inactive) | 118% (inactive) | 57.4 | 189% (inactive) | 11.7% (inactive) | 103% (inactive) | 1% (inactive) | -25.4% (inactive) | 0.21% (inactive) | 0.96% (inactive) | 101% (inactive) | 0 (inactive) | -3% (inactive) | -10.9% (inactive) |
| COC(=O)c1ccc2c(c1)C(=O)/C(=C/c1ccc(O)cc1)O2 | 95.4% (inactive) | 109% (inactive) | 92% (inactive) | 111% (inactive) | 95.5% (inactive) | 59 | 90.4% (inactive) | -8.62% (inactive) | 102% (inactive) | 2% (inactive) | -5.34% (inactive) | 6.94% (inactive) | -1.86% (inactive) | 100% (inactive) | 0.19 (inactive) | 2% (inactive) | -26.4% (inactive) |
| O=C(NCCNc1ccc(Cl)cc1[N+](=O)[O-])c1cccnc1 | 100% (inactive) | 102% (inactive) | 102% (inactive) | 106% (inactive) | 98.9% (inactive) | 57.5 | 13.3% (inactive) | 5.41% (inactive) | 102% (inactive) | -6% (inactive) | -6.88% (inactive) | 20% (inactive) | 0.22% (inactive) | 100% (inactive) | -0.22 (inactive) | 4% (inactive) | 8.02% (inactive) |
| CCn1cc(CN2N=C(C)CC2c2ccccc2)c(C)n1 (stereo not given) | 95.6% (inactive) | 120% (inactive) | 92.9% (inactive) | 116% (inactive) | 97.2% (inactive) | 60.6 | 87.5% (inactive) | -7.25% (inactive) | 106% (inactive) | 3% (inactive) | 7.08% (inactive) | -1.16% (inactive) | 1.03% (inactive) | 103% (inactive) | -0.28 (inactive) | 3% (inactive) | -29.6% (inactive) |
| COc1cc2c(cc1OC)C(c1ccc(-c3cc(Cl)ccc3Cl)o1)=NCC2 | 102% (inactive) | 109% (inactive) | 101% (inactive) | 75.2% (inactive) | 79.3% (inactive) | 59.5 | 228% (inactive) | -53.7% (inactive) | 97.5% (inactive) | 5% (inactive) | 60.6% (active) | 17.6% (inactive) | 2.96% (inactive) | 101% (inactive) | 0.3 (inactive) | 3% (inactive) | -26.4% (inactive) |
